Source: PubChem BioAssay
Rows were chosen to be rich in hits. Some 11% of all compounds tested hit in one or more screens of this group.
JMJD2A Tudor inh – JMJD2A Tudor domain (human) inhibition; AlphaScreen JMJD2A-Tudor / H3K4me3 peptide binding; Potency, µM (top dose mostly 114 µM), without a hit: top-dose activity change, negative = inhibition, usual class: inhibitors; hit rate 4.4% among 390,000; also: % is scaled to controls: 0 for no effect and ±100 for the full control effect; nearly all actives have a fitted effect of over 50% in size
G9a block – blocks human histone lysine methyltransferase G9a. Potency, µM (doses to about 102 µM), without a hit: at the highest dose activity, negative = inhibition, most hits filed as inhibitors. hit rate 8.8% among 350,000. G9a H3K9 monomethylation, AlphaScreen, 2 h; also: % is scaled to controls: 0 for no effect and ±100 for the full control effect; nearly all actives have a fitted effect of over 75% in size
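AlphaScreen detection with an anti-monomethyl H3K9 antibody quantified product after a 2 h room-temperature reaction containing 500 nM biotinylated H3K9 peptide, 20 µM SAM and 20 nM enzyme, which had been preincubated 15 min with compound.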
L3MBTL1 block – blocks human L3MBTL1; Q9Y468; AlphaScreen L3MBTL1–H3K9me1 peptide binding; Potency, µM (doses to about 57.1 µM), inactives show top-dose activity, negative = inhibition, hits mostly inhibitors; hit rate 0.66% among 230,000; AID 485360; also: % is scaled to controls: 0 for no effect and ±100 for the full control effect; nearly all actives have a fitted effect of over 60% in size
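L3MBTL1 50 nM + b-AHA-H3(1-15)K9me1 75 nM, 30 min RT; compound added, 30 min RT; streptavidin donor/Ni-chelate acceptor beads 10 ug/mL each final, 30 min RT dark; AlphaScreen read.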
HP1b binding inh – HP1-beta chromodomain-methylated histone interaction inhibition; hit rate 0.56% among 390,000; Potency, µM (series often up to 114 µM), without a hit: at the top dose activity change, negative = inhibition, usual class: inhibitors; AlphaScreen HP1-beta / biotin-H3K9me3 peptide binding; P83916; AID 540317; also: nearly all actives have a fitted effect of over 70% in size
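HP1-beta protein (50 nM final) preincubated 30 min at room temperature with biotinylated H3(1-18)K9me3 peptide (50 nM) in PBS pH 7.4, 0.01% Tween-20, then compound added for 30 min. AlphaScreen streptavidin donor/nickel chelate acceptor beads (10 ug/mL final), 30 min dark, luminescence read.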
BAZ2B inh – BAZ2B (human) inhibition. Q9UIF8. AlphaScreen BAZ2B-H3K14Ac peptide displacement. Potency, µM (titrated, usually from 114 µM), for the others: at the highest dose activity change, negative = inhibition, usual class: inhibitors. hit rate 4.4% among 360,000. AID 504333; also: % is scaled to controls: 0 for no effect and ±100 for the full control effect; nearly all actives have a fitted effect of over 60% in size
Target sequence (Q9UIF8 whole entry, looked up): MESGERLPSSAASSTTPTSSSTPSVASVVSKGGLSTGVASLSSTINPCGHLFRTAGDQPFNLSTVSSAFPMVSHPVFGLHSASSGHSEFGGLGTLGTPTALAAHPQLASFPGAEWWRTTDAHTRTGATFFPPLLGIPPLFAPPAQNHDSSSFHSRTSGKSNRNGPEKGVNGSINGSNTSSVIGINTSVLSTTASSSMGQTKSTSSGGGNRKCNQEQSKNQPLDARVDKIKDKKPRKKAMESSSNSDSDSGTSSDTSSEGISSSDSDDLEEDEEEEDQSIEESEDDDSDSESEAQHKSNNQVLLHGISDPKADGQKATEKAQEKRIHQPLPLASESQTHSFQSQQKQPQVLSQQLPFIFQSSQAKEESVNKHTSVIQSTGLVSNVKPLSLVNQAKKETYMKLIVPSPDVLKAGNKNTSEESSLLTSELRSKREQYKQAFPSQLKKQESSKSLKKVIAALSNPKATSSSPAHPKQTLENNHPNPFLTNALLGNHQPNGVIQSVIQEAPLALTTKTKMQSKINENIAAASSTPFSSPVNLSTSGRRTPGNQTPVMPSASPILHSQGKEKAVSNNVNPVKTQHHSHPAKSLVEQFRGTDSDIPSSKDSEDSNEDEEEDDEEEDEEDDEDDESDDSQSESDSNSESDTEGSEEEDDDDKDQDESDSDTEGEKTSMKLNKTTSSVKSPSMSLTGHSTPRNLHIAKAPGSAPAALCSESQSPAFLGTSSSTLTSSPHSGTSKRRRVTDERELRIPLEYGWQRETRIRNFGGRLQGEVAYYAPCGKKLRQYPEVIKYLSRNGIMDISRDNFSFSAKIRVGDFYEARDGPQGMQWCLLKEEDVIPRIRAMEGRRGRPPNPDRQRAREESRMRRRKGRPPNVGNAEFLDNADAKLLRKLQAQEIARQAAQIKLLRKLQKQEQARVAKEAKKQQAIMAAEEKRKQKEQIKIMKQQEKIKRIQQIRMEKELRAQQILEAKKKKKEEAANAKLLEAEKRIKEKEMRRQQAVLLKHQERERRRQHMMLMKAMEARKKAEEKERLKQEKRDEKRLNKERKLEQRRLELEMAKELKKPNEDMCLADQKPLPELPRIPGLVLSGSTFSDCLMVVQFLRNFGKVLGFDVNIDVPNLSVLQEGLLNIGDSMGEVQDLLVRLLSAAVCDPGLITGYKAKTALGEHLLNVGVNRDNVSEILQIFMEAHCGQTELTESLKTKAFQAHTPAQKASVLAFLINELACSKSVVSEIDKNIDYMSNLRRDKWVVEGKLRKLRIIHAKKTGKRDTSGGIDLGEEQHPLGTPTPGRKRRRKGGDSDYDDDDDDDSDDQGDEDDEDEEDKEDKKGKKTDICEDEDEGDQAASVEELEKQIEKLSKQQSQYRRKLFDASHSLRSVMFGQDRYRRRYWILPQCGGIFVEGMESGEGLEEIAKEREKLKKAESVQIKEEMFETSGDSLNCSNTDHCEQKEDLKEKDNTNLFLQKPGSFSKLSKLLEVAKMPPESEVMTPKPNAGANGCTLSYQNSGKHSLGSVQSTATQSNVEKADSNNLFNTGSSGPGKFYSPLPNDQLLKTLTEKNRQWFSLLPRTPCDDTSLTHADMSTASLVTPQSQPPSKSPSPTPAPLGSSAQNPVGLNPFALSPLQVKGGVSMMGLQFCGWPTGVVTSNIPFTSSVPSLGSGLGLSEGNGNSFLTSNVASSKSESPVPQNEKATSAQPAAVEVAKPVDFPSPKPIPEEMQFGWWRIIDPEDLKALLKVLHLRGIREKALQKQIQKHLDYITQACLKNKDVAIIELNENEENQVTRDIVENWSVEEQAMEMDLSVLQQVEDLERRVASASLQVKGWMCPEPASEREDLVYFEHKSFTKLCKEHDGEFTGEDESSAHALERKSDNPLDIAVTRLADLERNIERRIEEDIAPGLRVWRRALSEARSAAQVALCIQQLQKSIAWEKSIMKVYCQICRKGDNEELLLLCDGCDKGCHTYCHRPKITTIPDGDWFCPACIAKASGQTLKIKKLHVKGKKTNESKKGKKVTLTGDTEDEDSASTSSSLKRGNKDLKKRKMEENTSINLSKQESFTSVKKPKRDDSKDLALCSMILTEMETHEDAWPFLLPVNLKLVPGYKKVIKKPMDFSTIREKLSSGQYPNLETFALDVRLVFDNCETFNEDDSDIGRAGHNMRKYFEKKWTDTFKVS
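AlphaScreen displacement: compounds (up to 110uM) incubated 30 min at room temperature with a preformed 50 nM BAZ2B/50 nM biotinylated H3K14Ac peptide complex in PBS pH 7.4 with Tween-20. Donor and acceptor beads at 10 ug/mL final added, 20 min light-protected before reading.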
Numbers without * were called inactive; [ ] = another dose, or the depositor's remark. Calls follow the shape of the dose curve; as a rule, active = well fitted inhibition curve with a large enough effect; inconclusive = small, poorly fitted or top-dose-only effect; inactive = no such curve, though single readings can be large or run the other way. Potency is read from the fitted curve at half-maximal effect.

Screening O=S(=O)(NCCc1ccccc1)c1ccc(Br)cc1 returned JMJD2A Tudor inh 21.2%, G9a block 27.0%, L3MBTL1 block 6.0%, HP1b binding inh 63.6% and BAZ2B inh 8.7%.
Screening Cc1nn2cc(-c3ccc(Cl)cc3)cnc2c1Cl returned JMJD2A Tudor inh -8.4%, G9a block 4.9%, L3MBTL1 block 8.3%, HP1b binding inh 29.4% and BAZ2B inh -1.1%.
Screening Cc1ccc(C(=O)N/C(=C/c2ccco2)C(=O)Nc2cccc(C)c2)cc1 returned JMJD2A Tudor inh inconclusive, G9a block inconclusive, HP1b binding inh inconclusive and BAZ2B inh -34.5%.
Screening Nc1c(C(=O)N2CCCC2)sc2nc(-c3ccccc3)ccc12 returned JMJD2A Tudor inh 32.4%, G9a block inconclusive, L3MBTL1 block 38.6%, HP1b binding inh 88.0% and BAZ2B inh 22.6%.
Screening COP(=O)(OC)c1ccc(NCc2cc(O)ccc2O)cc1 returned JMJD2A Tudor inh 3.55µM* and HP1b binding inh inconclusive.
Screening Cc1ccc2sc(N(CCN(C)C)C(=O)c3ccc(S(=O)(=O)N4CC(C)OC(C)C4)cc3)nc2c1C (centres undefined) returned JMJD2A Tudor inh inconclusive, G9a block 50.1µM*, HP1b binding inh -3.0% and BAZ2B inh inconclusive.
For COc1ccc(C(=O)CN2C(=O)c3ccccc3S2(=O)=O)cc1Br the results were JMJD2A Tudor inh -29.0%, G9a block 50.1µM*, HP1b binding inh -2.3% and BAZ2B inh -17.7%.
`O=C(CCN1CCOCC1)N/N=C/c1cc(Br)cc(Br)c1O` gave JMJD2A Tudor inh inconclusive, L3MBTL1 block -15.5%, HP1b binding inh 28.1% and BAZ2B inh 56.2µM*.
Screening O=c1c(O[C@@H]2O[C@H](CO)[C@H](O)[C@H](O)[C@H]2O)c(-c2ccc(O)c(O)c2)oc2cc(O)cc(O)c12 returned G9a block 12.6µM* and BAZ2B inh inconclusive.
Screening O=C(c1ccc(Cl)cc1)[C@@H]1[C@@H]2C(=O)N(c3cccc4ccccc34)C(=O)[C@@H]2C2c3ccccc3C=NN21 (some centres undefined) returned JMJD2A Tudor inh inconclusive, G9a block 20µM*, L3MBTL1 block -15.3%, HP1b binding inh 0.4% and BAZ2B inh -5.8%.
For CCOc1ccc(CNc2nc3nc(C)c(Cc4ccccc4)c(=O)n3[nH]2)cc1 the results were JMJD2A Tudor inh inconclusive, G9a block inconclusive, HP1b binding inh 16.4% and BAZ2B inh -4.4%.
COc1ccc(-n2c(SCC(=O)Nc3ccc(C(=O)O)cc3)nnc2-c2cccs2)cc1 was read as JMJD2A Tudor inh 79.4µM*, G9a block inconclusive, L3MBTL1 block 4.1%, HP1b binding inh 29.7% and BAZ2B inh -2.7%.
For O=C(Nc1nnc(SCC(=O)N2CCCCC2)s1)c1cccs1 the results were JMJD2A Tudor inh inconclusive, G9a block 8.91µM*, L3MBTL1 block 5.9%, HP1b binding inh 37.9% and BAZ2B inh 9.3%.
`O=C(CSc1nc2ccc(NC(=O)C3CCCCC3)cc2s1)NCC1CCCO1` (centres undefined) gave JMJD2A Tudor inh -27.6%, G9a block 44.7µM*, L3MBTL1 block 5.5%, HP1b binding inh 43.5% and BAZ2B inh -0.8%.
Screening COc1cccc(C(=O)N2CCN(Cc3ccc(OC)cc3OC)CC2)c1 returned JMJD2A Tudor inh 12.6µM*, G9a block 7.94µM*, L3MBTL1 block 0.0%, HP1b binding inh inconclusive and BAZ2B inh 25.1µM*.
For COc1ccc(NC(=O)N(CCC(C)C)C(C)c2cccs2)c(OC)c1 (centres undefined) the results were JMJD2A Tudor inh inconclusive, G9a block inconclusive, HP1b binding inh 25.6% and BAZ2B inh -16.8%.
Screening Fc1cccc(CNc2ncnc3ccc(-c4ccccc4Cl)cc23)c1 returned G9a block 13.2%[12.7 µM], L3MBTL1 block 2.5% and BAZ2B inh -2.3%.
For Cc1ccc(N(CCC#N)C(=O)COC(=O)c2ccccn2)cc1 the results were JMJD2A Tudor inh 1.5%, HP1b binding inh 43.8% and BAZ2B inh -5.3%.
For OCCN1CCN(c2nc(NCc3ccco3)c3ccccc3n2)CC1 the results were JMJD2A Tudor inh inconclusive, G9a block -8.0%[59 µM], L3MBTL1 block -1.1%, HP1b binding inh 4.9% and BAZ2B inh -9.2%.
Screening O=C(O)c1ccc(-c2ccccc2C(F)(F)F)o1 returned JMJD2A Tudor inh -14.1%, G9a block 18.0%[59 µM], HP1b binding inh 1.4% and BAZ2B inh inconclusive.
For CC1=NN(C(=O)c2ccccc2F)C(O)(c2ccc(Cl)cc2)C1 (centres undefined) the results were JMJD2A Tudor inh -33.1%, G9a block 2.8%, L3MBTL1 block -14.8%, HP1b binding inh 25.4% and BAZ2B inh 50.1µM*.
`CCOC(=O)c1sc2ccccc2c1S(=O)(=O)Nc1c(C)cccc1C` gave JMJD2A Tudor inh -23.3%, G9a block 6.8%[59 µM], HP1b binding inh -6.6% and BAZ2B inh 1.0%.
For O=C1C(=O)N(CCN2CCOCC2)C(c2cccc(Cl)c2)/C1=C(\O)c1ccc2c(c1)OCCO2 (centres undefined) the results were JMJD2A Tudor inh -16.3%, G9a block 35.5µM*, HP1b binding inh 4.6% and BAZ2B inh inconclusive.
For O=C(O)CCN1C(=O)C2C3CC(C2C1=O)C1C(c2ccccc2)c2sc(=O)[nH]c2SC31 (centres undefined) the results were JMJD2A Tudor inh -14.5%, G9a block -19.9% and HP1b binding inh 18.7%.
For Cc1ccc(SCC(c2ccccc2)N2CCN(C)CCC2=O)cc1 (centres undefined) the results were JMJD2A Tudor inh -23.4% and HP1b binding inh 7.2%.
O=C(CCN1C(=O)/C(=C/c2cccs2)SC1=S)Nc1ccc(C(=O)O)c(O)c1 was read as JMJD2A Tudor inh 7.4%, G9a block 44.7µM*, HP1b binding inh 27.0% and BAZ2B inh 56.2µM*.
O=C(COC(=O)c1cccc(C(=O)OCC(=O)NC2CC2)n1)NC1CC1 was read as JMJD2A Tudor inh inconclusive, G9a block 14.1µM*, L3MBTL1 block 8.3% and HP1b binding inh 9.5%.
For CCn1c(Sc2ccc([N+](=O)[O-])cn2)nnc1-c1ccco1 the results were JMJD2A Tudor inh 25.1µM*, G9a block 0.9%[0.501 µM], L3MBTL1 block 8.3%, HP1b binding inh 35.7% and BAZ2B inh 2.3%.
C#CCOCCOCCOCCNc1nc(N2CCN(C(=O)Cn3cc(CCO)nn3)CC2)nc(N2CCN(C(=O)[C@H]([C@@H](C)O)n3cc(CCCCN)nn3)CC2)n1 was read as JMJD2A Tudor inh -15.3%, G9a block 79.4µM*, L3MBTL1 block 7.9%, HP1b binding inh 18.5% and BAZ2B inh -7.9%.
`COC(=O)/C=C/C(=O)Nc1ccc(O)c(Cl)c1` gave JMJD2A Tudor inh -17.8%, G9a block 39.8µM*, L3MBTL1 block -11.3%, HP1b binding inh 13.2% and BAZ2B inh inconclusive.
